# Results published in PubChem BioAssay AID1671190 (National Center for Advancing Translational Sciences (NCATS), 2021).
# Among all 580,000 compounds or so, about 6,100 (1.1%) were called active. Roughly 15% stayed inconclusive and do not appear here. The call rests on the fitted dose curve; in most records, active means well fitted inhibition curve with a large enough effect; inconclusive means small, poorly fitted or top-dose-only effect, or another doubt; inactive means no such curve, though single readings can be large or run the other way. What follows is part of a selection rich in actives, with near analogues and random picks from the rest. Where a call stands in place of a potency, no number is given.
# Biological target: Polyunsaturated fatty acid lipoxygenase ALOX12 (Homo sapiens) (UniProt P18054)
# Sequence (P18054 whole entry, looked up): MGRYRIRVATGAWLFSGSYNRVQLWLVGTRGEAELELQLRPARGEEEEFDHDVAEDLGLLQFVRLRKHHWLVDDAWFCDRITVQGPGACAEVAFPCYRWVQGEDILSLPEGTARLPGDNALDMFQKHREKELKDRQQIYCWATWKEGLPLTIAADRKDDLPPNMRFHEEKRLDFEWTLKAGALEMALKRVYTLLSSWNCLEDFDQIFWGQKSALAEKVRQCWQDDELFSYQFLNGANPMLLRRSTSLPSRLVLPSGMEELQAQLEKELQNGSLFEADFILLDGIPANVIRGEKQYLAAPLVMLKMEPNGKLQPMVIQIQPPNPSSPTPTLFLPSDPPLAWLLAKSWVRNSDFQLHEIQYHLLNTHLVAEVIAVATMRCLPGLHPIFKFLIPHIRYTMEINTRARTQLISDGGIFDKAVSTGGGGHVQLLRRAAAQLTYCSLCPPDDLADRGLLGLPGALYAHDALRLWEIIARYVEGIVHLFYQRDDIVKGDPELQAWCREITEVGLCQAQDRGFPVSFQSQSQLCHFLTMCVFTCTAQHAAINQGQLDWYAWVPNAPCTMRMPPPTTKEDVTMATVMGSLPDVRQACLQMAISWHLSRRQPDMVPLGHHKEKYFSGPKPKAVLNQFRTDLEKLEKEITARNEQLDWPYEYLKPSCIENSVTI
# Experiment: Primary qHTS assay for inhibitors of human arachidonate 12S-lipoxygenase (ALOX12): Round 2
# Settings: purified 12hLO, xylenol orange hydroperoxide absorbance; series mostly up to 108 µM
# Summary of the method: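 Hydroperoxide product was detected by ferrous iron/xylenol orange as the 573 to 405 nm absorbance ratio. Arachidonic acid at 40 uM (final) was turned over for 30 min at room temperature by 150 nM human 12hLO, pH 7.0 Hepes buffer, after 15 min compound preincubation.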
# Potency means the concentration at half of the fitted maximal effect.
row,Structure (SMILES),Potency
1,COCCNC(=O)COc1ccc2c(C)cc(=O)oc2c1,inactive
2,CC(C(=O)NC(=O)NC1CCCCC1)n1cnc2c1c(=O)n(C)c(=O)n2C (stereo unspecified),inactive
3,CCCn1c(SCC(=O)N2CCc3ccccc32)nnc1-c1ccncc1,inactive
4,CN(Cc1ccco1)c1cc(-c2ccccc2C(F)(F)F)ncn1,inactive
5,CCN(CC)S(=O)(=O)c1ccc2c(c1)c(=O)n(CC(=O)N1CCCCCC1)c(=O)n2C,inactive
6,Cc1c(Cl)cccc1NC(=O)COC(=O)c1nn(C)c(=O)c2ccccc12,inactive
7,CCOC(=O)NC(CNC(=O)c1ccccc1OC)CC(C)C (stereo unspecified),inactive
8,CCCCN(C)C(=O)CCNC(=O)Cn1cnc2sc3c(c2c1=O)CCCC3,inactive
9,CCCNC(=O)N1CCC(N(C)C2CCOCC2)CC1,inactive
10,CN1C(=O)c2ccc(NC(=O)C(F)(F)C(F)(F)C(F)(F)F)cc2C1=O,inactive
11,Cc1ccc(-n2nnnc2SCc2ncc(-c3ccccc3)o2)cc1,inactive
12,Cc1ccc(-c2cn(CCC(N)=O)c(=O)cn2)cc1,inactive
13,Cc1ccc(S(=O)(=O)N2CCN(Cc3cccc(C)c3O)CC2)cc1,inactive
14,CCc1c(C)sc(NC(=O)C2c3ccccc3Oc3ccccc32)c1C(=O)OC(C)C,inactive
15,CC(C)c1ccc(/C=C(/C#N)c2nc3ccccc3[nH]2)cc1,inactive
16,CC(C)Cn1nc(C(=O)Nc2ccc3nc(N4CCOCC4)sc3c2)c2ccccc2c1=O,inactive
17,CCOc1cc(-c2ccc(O)c(OC)c2)cc(=O)c2c(C)oc(C)c12,7.08 µM (active)
18,CCn1ccnc1CN(C)Cc1cccc(OCC(O)CN(C)C2CCCCC2)c1 (stereo unspecified),inactive
19,COc1ccc(NC(=O)c2cn(-c3ccccc3)nc2SC)cc1,inactive
20,CCS(=O)(=O)N(C)CCCNC(=O)c1cn(C)c2ccccc12,inactive
21,O=C(Nc1nc(-c2ccncc2)cs1)C1COc2ccccc2O1 (stereo unspecified),14.1 µM (active)
22,CCc1nn2c(=O)cc(CNc3cccc(C(=O)NC4CC4)c3)nc2s1,10 µM (active)

row,Structure (SMILES),Potency
1,CCCCn1c2ccccc2c2nnc(SCc3ccc(F)cc3)nc21,inactive
2,CC1=C(C(=O)OC(C)C)C(c2ccncc2)c2c(nc(SCc3ccccc3)[nH]c2=O)N1 (stereo unspecified),inactive
3,Cc1cc(C)c2sc(NC(=O)c3ccc(S(=O)(=O)N4CCCC4)cc3)nc2c1,inactive
4,CC(C)Oc1ccc(NC(=O)c2cc3ccccc3o2)cc1,inactive
5,Cc1ccc(NC(=O)CN(C)C(=O)c2nn(-c3ccccc3)c3c2CCC3)cc1,inactive
6,CCS(=O)(=O)NCC1(COc2ccc(C(F)(F)F)cn2)C[C@@H](O)[C@@H](O)C1 (stereo partly specified),12.6 µM (active)
7,COc1cc(CNCCSc2nnnn2C)ccc1OCc1ccc(Cl)cc1Cl,39.8 µM (active)
8,O=c1cc(-c2ccccc2)n2c(SCc3ccccc3)nnc2[nH]1,inactive
9,COc1cc(Br)c(/C=C(/C#N)C(=O)c2ccccc2)cc1O,10 µM (active)
10,CSc1ccc(/C=N/Nc2c(Cl)cc(Cl)cc2Cl)cc1,4.47 µM (active)
11,CCOC(=O)c1cn[nH]c1S(=O)(=O)N1CCCC(C)C1 (stereo unspecified),11.2 µM (active)
12,COc1ccccc1C(CNC(=O)CCc1nc(-c2ccsc2)no1)N1CCCC1 (stereo unspecified),inactive
13,OC1CC([C@@H](Cc2ccccn2)NC2CCC3(CCNCC3)CC2)C1 (stereo partly specified),inactive
14,CS(=O)(=O)c1ccc(C(=O)NNC(=O)c2cccs2)cc1,inactive
15,Cc1ccc(C(=O)Nc2cc3c(cc2N2CCCC2)n(C)c(=O)c(=O)n3C)cc1,inactive
16,Cc1cc2c(cn1)C(=O)c1ccccc1-2,inactive
17,O=C(CN1CCN(C(=O)CCCc2c[nH]c3ccccc23)CC1)NC1CC1,inactive
18,COc1ccc(C2=CC(c3ccccc3Cl)n3nc(-c4ccc(Cl)cc4)nc3N2)cc1 (stereo unspecified),5.01 µM (active)
19,CC1(C)Cc2ccccc2-c2[nH]c(=S)[nH]c(=O)c21,7.94 µM (active)
20,COc1ccc2c(C)c(CCC(=O)N3CCN(C)CC3)c(=O)oc2c1,inactive
21,Fc1ccc(N/N=C/c2ccc(-c3ccccc3)cc2)c(F)c1,2.24 µM (active)
22,CCOc1ccccc1NC(=O)N1CCN(Cc2nc(-c3ccc(C(=O)NC)cc3)oc2C)CC1,inactive

row,Structure (SMILES),Potency
1,Cc1cc2oc(C(=O)NCc3ccc4c(c3)OCO4)cc(=O)c2cc1C,inactive
2,CC(=O)c1sc(Nc2ccc(C)c(C)c2)nc1C,inactive
3,CCC(C)Cn1c(O)cc2nn(-c3nc4ccccc4s3)c(=O)c-2c1C (stereo unspecified),31.6 µM (active)
4,Cc1ccc(C)c(Oc2coc3cc(OC(=O)C(C)C)ccc3c2=O)c1,inactive
5,CCOC(=O)CN1C(=O)C(O)(CC(=O)c2cccnc2)c2ccccc21 (stereo unspecified),inactive
6,O=C(Cn1c(=O)n(CCc2ccccc2)c(=O)c2sccc21)c1ccc(Cl)cc1,22.4 µM (active)
7,CCCn1nc(C(=O)Nc2sc3c(c2C(N)=O)CCC3)c2ccccc2c1=O,inactive
8,Cc1scc(-c2ccccc2)[n+]1C,17.8 µM (active)
9,CCOC(CNC(=O)c1ccc2c(c1)ncn2-c1cccc(C)c1)OCC,inactive
10,COc1ccccc1CNc1ncnc2ccc(-c3ccc4c(c3)OCO4)cc12,inactive
11,O=C(CN(Cc1ccc(Br)cc1)S(=O)(=O)c1ccccc1)NCc1ccncc1,inactive
12,O=C(Cc1ccc(Cl)cc1)Oc1ccc2ccccc2c1,inactive
13,O=C(/C=C/c1cc2cc(Cl)ccc2o1)NC1CCCC1,inactive
14,Cc1cccnc1CN(C(=O)c1cc(COc2ccccc2)[nH]n1)C(C)C,inactive
15,FC(F)(F)c1ccccc1-c1cc(NCc2ccccc2)ncn1,15.8 µM (active)
16,CC(C)c1nnc(CN2CCOc3c(O)cc(-c4cccc(Cl)c4)cc3C2)o1,inactive
17,CC1CCN(CCCNC(=O)c2cc(=O)c3ccccc3o2)CC1,inactive
18,CNC(=O)CNC(=O)c1n[nH]c(=O)c2ccccc12,inactive
19,NC(=O)c1c(Nc2nc3c(F)cccc3s2)sc2c1CCCC2,28.2 µM (active)
20,C/C(=N/NC(=O)c1ccc(Br)o1)c1ccc(C)o1,inactive
21,N#C/C(=C/c1ccco1)c1nc2ccccc2[nH]1,39.8 µM (active)
22,CCCCc1ccc(C(=O)Cn2nnc(-c3cccc(F)c3)n2)cc1,inactive

row,Structure (SMILES),Potency
1,COc1ccc(C)cc1NC(=O)NC(C(=O)N1CCc2ccccc21)C(C)C (stereo unspecified),inactive
2,COc1ccc(NC(=O)c2nn(C)c(=O)c3ccccc23)cc1OC(F)F,inactive
3,CCN(CC)C(=O)[C@@H]1CCC[C@@H](NS(C)(=O)=O)CN(C)C(=O)C1,inactive
4,CCOC(=O)c1cc(NCc2c(Cl)cccc2Cl)ccc1N1CCOCC1,inactive
5,CN(C)c1ccc(C(=O)NCc2nnc3cc(-c4nc(C5CC5)no4)ccn23)cc1,inactive
6,COc1ccc(C(=O)CSc2n[nH]c(N)n2)cc1,inactive
7,CCC(=C/c1sc2ccc3ccccc3c2[n+]1C)/C=C1\Sc2ccc3ccccc3c2N1C,39.8 µM (active)
8,CCC1(C)Cc2c(sc3[nH]c(=S)n(Cc4ccccc4)c(=O)c23)CO1 (stereo unspecified),28.2 µM (active)
9,CCC(=O)Nc1ccc2nc(-c3ccccc3C)oc2c1,inactive
10,Cc1cc(C(C)(C)C)ccc1OC(=O)c1ccc(C#N)cc1,inactive
11,Cc1ccc(S(=O)(=O)N(CC(=O)Nc2cccnc2)c2ccc(Br)cc2)cc1,22.4 µM (active)
12,COc1ccccc1NC(=O)c1cc2ccccc2cc1OCC(N)=O,35.5 µM (active)
13,Cn1c(-c2sccc2OCc2cccc(C(F)(F)F)c2)n[nH]c1=S,28.2 µM (active)
14,O=[N+]([O-])/C=C/c1ccc2c(ccn2Cc2ccccc2)c1,inactive
15,CC1(C)CC(=O)C2=C(C1)OC1=C(C(=O)CC(C)(C)C1)C2c1ccc(-c2ccc3c(c2)COC3=O)o1,inactive
16,Cc1ccsc1C1C(C#N)=C(N)OC2=C1C(=O)CC(C)C2 (stereo unspecified),inactive
17,Cc1cc(C)n(CCC(=O)NCC2CCN(c3cc(-c4ccc(F)cc4)[nH]n3)CC2)n1,inactive
18,CCNC(=O)O[C@@H]1CO[C@H]2[C@@H]1OC[C@@H]2NC(=S)Nc1cccc2ccccc12,56.2 µM (active)
19,O=C(Nc1ccc(S(=O)(=O)Nc2ncccn2)cc1)c1cncc(Br)c1,inactive
20,CCc1cccc(NC(=O)CC(C)C)c1,inactive
21,CCOC(=O)CSc1ncn(-c2nc(NC(C)(C)C)nc(N(C)C)n2)n1,inactive
22,O=c1onc(-c2cccs2)n1Cc1ccccc1,inactive

row,Structure (SMILES),Potency
1,CCCCS(=O)(=O)CCCCCO,inactive
2,CCc1nnc(SCC(=O)Nc2ccccc2OC)n1-n1cccc1,inactive
3,COc1ccc(S(=O)(=O)N2CCN(Cc3ncc(-c4ccc(F)cc4)o3)CC2)cc1,inactive
4,c1cc(CN2CCc3c(sc4ncnc(N5CCOCC5)c34)C2)ccn1,inactive
5,CC(C)NC(=O)NC(=O)Cn1cnc2c1c(=O)n(C)c(=O)n2C,inactive
6,CC1(C)Cc2c(sc3c2c(=O)n(CCO)c(=O)n3CCc2ccccc2)CO1,inactive
7,O=C(OCCN1C(=O)c2ccccc2C1=O)Oc1ccccc1,inactive
8,O=C(/C=C/c1ccco1)NC1CCC(c2ccccc2)CC1 (stereo unspecified),7.94 µM (active)
9,CC(C)Cn1cncc1CNC(=O)c1ccc2nc(-c3ccc(F)cc3)cn2c1,inactive
10,CCc1ccccc1NC(=O)Nc1c(NC2CCCC2)c2ccccc2oc1=O,inactive
11,CCC(=O)NNC(=S)Nc1ccccc1,inactive
12,O=C1CC(c2ccccc2)C(c2ccccc2)=NN1 (stereo unspecified),inactive
13,COc1ccc(Cn2c(CN(C)S(C)(=O)=O)n[nH]c2=O)cc1,inactive
14,Cc1noc(-c2ccc(OC(F)(F)F)cc2)c1C(=O)NCc1ccc2c(c1)OCO2,inactive
15,CCN(CC(=O)Nc1cc(Cl)ccc1C)C(=O)CSCc1ccccc1,inactive
16,CCn1nc(C(=O)Nc2ccccc2Oc2ccccc2)c2ccccc2c1=O,inactive
17,CCN(CC)C(=O)Oc1ccc2c(C)c(-c3ccc(OC)cc3)c(=O)oc2c1,inactive
18,CC(=O)N1CCC(C(=O)N(C)CC(=O)Nc2ccccc2C(F)(F)F)CC1,inactive
